FLuc inh: firefly luciferase inhibition. purified firefly luciferase, luminescence, 8 min. Potency, µM (doses to about 57.1 µM), actives largely listed as inhibitors. 72,000 compounds, 2.2% hits. AID 411; active means well fitted inhibition curve with a large enough effect; inconclusive means small, poorly fitted or top-dose-only effect; further: nearly all actives have a fitted effect of over 40% in size
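Substrate buffer containing 10 uM ATP (pH 7.2 imidazole, Mg2+, KCl, detergent, BSA) is dispensed, compound pinned in, then luciferase/luciferin detector mix added. After 8 min at ambient temperature, light output is measured.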
GBA activity: alters purified human glucocerebrosidase activity. P04062. Potency, µM. purified enzyme, resorufin glucoside fluorescence (screen aimed at inhibitors), 20 min. 48,000 compounds, 1.1% hits; in the data active means potency below about 15 µM; inconclusive means mostly about 16 µM to 33 µM;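 further: the screen sought inhibitors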
Target sequence (P04062 whole entry, looked up): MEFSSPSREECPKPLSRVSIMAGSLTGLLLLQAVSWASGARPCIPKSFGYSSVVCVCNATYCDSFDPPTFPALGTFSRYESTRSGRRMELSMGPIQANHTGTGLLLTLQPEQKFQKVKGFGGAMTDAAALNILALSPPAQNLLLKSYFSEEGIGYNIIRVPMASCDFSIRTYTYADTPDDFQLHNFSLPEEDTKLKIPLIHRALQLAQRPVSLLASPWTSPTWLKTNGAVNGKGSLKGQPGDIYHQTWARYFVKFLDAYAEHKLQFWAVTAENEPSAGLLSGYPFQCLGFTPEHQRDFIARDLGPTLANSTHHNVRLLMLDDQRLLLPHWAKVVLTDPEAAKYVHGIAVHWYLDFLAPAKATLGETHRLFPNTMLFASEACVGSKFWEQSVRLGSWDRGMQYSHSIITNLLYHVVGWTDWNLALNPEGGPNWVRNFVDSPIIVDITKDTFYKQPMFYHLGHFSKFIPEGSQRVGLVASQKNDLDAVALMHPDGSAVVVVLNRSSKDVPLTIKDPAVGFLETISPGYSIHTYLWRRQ
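Wild-type enzyme at 0.2 nM final in 50mM citric acid/KH2PO4, 10mM sodium taurocholate, 0.01% tween-20, pH 5.9, with resorufin beta-D-glucopyranoside at 30 uM final. Compounds titrated, 20 min at RT, red fluorescence read; AC50 from titration.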
Bst PK mod: alters activity of Bacillus stearothermophilus pyruvate kinase. AID 361. purified pyruvate kinase, luminescence ATP production; ribose 5-phosphate activator present at AC10. Potency, µM. 51,000 compounds, 1.2% hits; in the data active means potency below about 11 µM; inconclusive means mostly about 12 µM to 25 µM;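 the screen sought inhibitors and activators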
Numbers stand for hits; . = inactive; ? = inconclusive; / = no result given; [ ] = another dose, or the depositor's remark. The list is not random: actives were taken first. Their share in the collection is about 3.4%.

SMILES | FLuc inh | GBA activity | Bst PK mod
CN1[C@@H](c2ccccc2)CC(=NO)C[C@H]1c1ccccc1 | .[11.4 µM] | / | /
Cc1nnc(SCC(=O)Nc2nccs2)s1 | . | . | .
Cc1csc(SCC(=O)c2cc(C)n(Cc3cccs3)c2C)n1 | 4µM | . | 3.2
O=C(O)CN(CCN(CC(=O)O)CC(=O)O)CCN(CC(=O)O)CC(=O)O | . | / | /
O=c1c(CCc2ccccc2)nc2cnc(Oc3cccc(Cl)c3)nc2n1C[C@H]1CCCO1 | .[11.4 µM] | / | /
Cc1ccc(-c2nc3cc(N)ccc3o2)c(C)c1 | . | / | .
Cc1nc2cnc(N3CCN(C)CC3)nc2n(-c2ccccc2)c1=O | .[11.4 µM] | / | /
CC(=O)Cc1nsc(NC(=O)c2ccccc2)n1 | . | . | .
COc1ccc(C2CC(c3ccccc3Cl)Nc3ncnn32)cc1OC (stereo not drawn) | . | . | .
CC(=O)NCCN=C(C)c1sc2ccccc2c1O | . | . | .
Cc1cccc(N(C)S(=O)(=O)c2ccc3[nH]c(=O)c(=O)[nH]c3c2)c1 | . | 10.9 | /
CSC(N)=NCCC[C@@H](N)C(=O)O | . | / | /
CN1[C@@H]2CC(OC(=O)[C@@H](CO)c3ccccc3)C[C@@H]1[C@H]1O[C@H]12 (stereo partly drawn) | .[11.4 µM] | / | /
CC[C@H](NC(C)C)[C@H](O)c1ccc(O)c(O)c1 | . | / | /
CC(C)(C)c1ccc(S(=O)(=O)NCCc2ccncc2)cc1 | . | ? | .
O=C(O)c1ccc(NS(=O)(=O)c2cc(Cl)ccc2Cl)cc1O | . | . | .
COc1ccc(O)c(C(=O)CC(=O)c2ccccc2)c1 | 20µM | / | /
O=S(=O)(Nc1ccc2c(c1)OCCO2)c1cccc2cccnc12 | . | . | 3.27
COc1ccc(-c2nc(N)nc(C)c2Oc2ccccc2Br)c(O)c1 | . | . | 1.9
O=C(Nc1cccnc1)c1cnn2cccnc12 | . | . | .
Cc1ccc2c(c1)cc(C)c1nnc(SCC(=O)NCc3ccco3)n12 | . | . | 4.2
O=C(/C=C\Nc1ccccn1)c1ccccc1 | 3.2µM | / | /
c1ccc(-c2nnc3sc(-c4ccncc4)nn23)cc1 | . | . | /
COC(=O)c1ccc(C2C(C#N)=C(C)NC3=C2C(=O)CC(C)(C)C3)cc1 (stereo not drawn) | . | 12 | .
COc1ncc2nc(-c3ccccc3)c(=O)n(-c3ccccc3)c2n1 | .[11.4 µM] | / | /
SMILES | FLuc inh | GBA activity | Bst PK mod
CCn1c(=S)sc2c(=O)n(-c3ccccc3)c(SC)nc21 | . | . | .
Cc1nc(-c2coc3cc(OCC(=O)O)ccc3c2=O)cs1 | 3.98µM | / | 9.65
O=C(c1cccc(F)c1)N1CCC2(CCN(Cc3cc(C(F)(F)F)cc(C(F)(F)F)c3)CC2)CC1 | .[11.4 µM] | / | /
CC(=O)Nc1cccc(C(=O)Nc2ccccc2C(=O)O)c1 | . | . | .
Nc1ccc(CCc2nc3ccccc3o2)cc1 | 25µM | . | .
CS(=O)(=O)Nc1ccccc1C(=O)Nc1ccc2c(c1)OCCO2 | ? | . | .
Cc1nonc1NC(=O)Nc1cccnc1 | . | ? | .
O=C(Nc1ccc2c(c1)OCO2)c1cccc(S(=O)(=O)N2CCCC2)c1 | . | . | .
CC(=O)Oc1cc(C(F)(F)F)ccc1C(=O)O | . | / | /
Cc1ccc(NC(=O)c2cccs2)cc1NC(=O)c1ccco1 | . | . | .
Cc1ccc(C(=O)/C=C/Nc2cccc(O)c2)cc1 | 2.5µM | / | 1.3
COc1ccccc1Cn1c(=O)[nH]c2cccnc21 | . | . | .
CC(=O)c1c(O)c(C)c(O)c2c1OC1=CC(=O)[C@H](C(C)=O)C(=O)[C@]12C | .[11.4 µM] | / | /
Cc1cc(C(=O)Nc2sc3c(c2C#N)CCC3)no1 | 16µM | . | /
O=C(Nc1ccc2nc(-c3cccs3)[nH]c2c1)c1ccco1 | 10µM | ? | 9.46
Cc1ccc2cc(C)c3nnc(SCC(=O)NCc4ccco4)n3c2c1 | . | . | ?
Cc1nc2c(c(=O)n1CC1CCCO1)c1nc3ccccc3nc1n2Cc1ccc2c(c1)OCO2 (stereo not drawn) | . | / | .
CC1CCCC(C)N1C(=O)c1cc(-c2ccc(Cl)c(Cl)c2)on1 (stereo not drawn) | . | . | 7.7
CC(=O)Nc1ccc(SCC(=O)c2cc(C)n(Cc3cccs3)c2C)cc1 | . | . | .
Cc1cc(NC(=O)c2ccc3nc(-c4ccccc4)c(-c4ccccc4)nc3c2)no1 | . | 14 | .
O=C(CCN1C(=O)c2ccccc2C1=O)Nc1ccc(-c2cn3ccsc3n2)cc1 | . | . | .
CC[C@@]1([N+](=O)[O-])C[C@H]2C=C[C@@H]1C2 | .[11.4 µM] | / | /
COc1ccc(Oc2ncc3nc(CCc4ccccc4)c(=O)n(CCC#N)c3n2)cc1 | .[11.4 µM] | / | /
COCCN1Cc2cccc(C(=O)Nc3cccnc3)c2C1=O | . | . | /
Cc1cc(N)c2ccccc2[n+]1CCCCCCCCCCCCCC[n+]1c(C)cc(N)c2ccccc21 | . | / | /
SMILES | FLuc inh | GBA activity | Bst PK mod
COC(=O)/C=c1/sc2n(c1=O)CCN=2 | . | . | .
COc1ccc(Nc2ccnc3ccccc23)cc1 | . | ? | .
Cc1ccc(N=Cc2nc(-c3ccco3)oc2O)cc1 | 16µM | . | ?
C=C(CO)[C@H]1Cc2c(ccc3c2O[C@H]2COc4cc(OC)c(OC)cc4[C@@H]2C3=O)O1 | .[11.4 µM] | / | /
C/C(=C\C(=O)Nc1cc(C)on1)c1ccccc1 | . | / | /
O=C(Nc1ccc2nc(-c3cccs3)[nH]c2c1)c1cccs1 | 12.6µM | . | 10.2
Brc1cnc(N2CCCC2)nc1N1CCOCC1 | . | 15 | .
Cc1cc2c(nc1C)CCCCN2C[C@H](C)O/N=C\[C@@H](C)[C@H](OCc1ccccc1)C(C)C | .[11.4 µM] | / | /
c1cc(NNc2cccc(-c3nn[nH]n3)c2)cc(-c2nn[nH]n2)c1 | .[11.4 µM] | / | /
Cc1cc(NC(=O)c2cc(C)on2)no1 | . | . | .
Cc1cc(C)nc(N2CCCC(C(=O)NCCc3ccccc3F)C2)n1 (stereo not drawn) | . | . | 3.2
Cc1cc(C)nc(NCCCc2ccccc2)n1 | . | / | .
CC1CN(C(c2cccs2)c2sc3ncnn3c2O)CC(C)O1 (stereo not drawn) | . | / | /
Cc1ccc(C)n1-c1ccc(-c2nnco2)cc1 | . | . | .
O=c1cc(-c2ccccc2)nc2n1Cc1ccccc1-2 | . | . | 0.878
COC(=O)N1CCC2(CCN(Cc3cc(C(F)(F)F)cc(C(F)(F)F)c3)CC2)CC1 | .[11.4 µM] | / | /
Clc1ccc(-c2nc3nc4ccccc4nc3n2Cc2ccco2)cc1 | . | . | .
O=C(Nc1ccon1)c1cc2c(s1)CCCCCC2 | 25µM | / | /
Clc1ccc(-c2nnc(-c3ccccc3)o2)c(Cl)c1 | 2µM | . | 2.55
O=C(O)c1ccccc1NS(=O)(=O)c1ccccc1C(F)(F)F | . | . | .
c1cn2cc(-c3ccc4c(c3)OCO4)nc2s1 | 7.94µM | . | 8.94
CO[C@H]1COC(=O)[C@H]2CCCN2C(=O)C/C=C\[C@@H](C)[C@H](OC)COC(=O)[C@@H](OCc2ccccc2)/C=C\[C@@H]1C | .[11.4 µM] | / | /
CN1CCN(CN2C(=O)C3C4C=CC(C3C2=O)C2C3C(=O)N(CN5CCN(C)CC5)C(=O)C3C42)CC1 (stereo not drawn) | .[11.4 µM] | / | /
COc1cccc2[nH]c3c(N4CCCC(C)C4)ncnc3c12 (stereo not drawn) | 12.6µM | . | /
CCCCOc1ccc(-c2c(C#N)c(N)nc(SCC(N)=O)c2C#N)cc1 | . | 8.8 | .
COc1cccc(C(c2sc3nc(C)nn3c2O)N2CCN(c3ccccc3F)CC2)c1 (stereo not drawn) | . | / | /
CC(=O)NC12CC3CC(C1)CC(C(=O)OCC(=O)Nc1ncc(Cl)c(C)c1Cl)(C3)C2 | . | . | .
CS(=O)(=O)N1CCC2(CC1)CN(c1ccccc1)C2 | .[11.4 µM] | / | /

Screening results deposited in PubChem BioAssay by National Center for Advancing Translational Sciences (NCATS).
